Results published in PubChem BioAssay AID1159580 (chemical genetic matrix, 2015).
Out of some 5,500 compounds screened, about 2,000 (36%) were called active. Inconclusive results (about 18%) are left out. No stated cut-off is given here; in the data, active means normalized growth mostly below about 0.91 (no sharp cut-off); inconclusive means no clear call, values can overlap the other calls; inactive means mostly above about 0.92. The list shows a part of the results.

Test: chemical genetic growth profiling, strain panel (AID 1159580);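 further: tested at 20 µM; growth read once vehicle control cultures reached saturation at 30 °C; 1 = growth at the plate median or of vehicle wells; lower values mean less growth of the strain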
Settings: growth OD

Measured: normalized growth

CC(C)=CCC/C(C)=C/CO
inactive: S. cerevisiae deletion strains, locus YJR075W, strain HOC1, active compounds read low 1.01 | S. cerevisiae deletion strains, locus YKL009W, strain mrt4, active compounds read low 0.918 | S. cerevisiae deletion strains, locus YKL068W, active compounds read low 0.993 | S. cerevisiae deletion strains, locus YKL085W, strain MDH1 (second series), active compounds read low 0.98 | S. cerevisiae deletion strains, locus YKL085W, strain MDH1, active compounds read low 0.98 | S. cerevisiae deletion strains, locus YKL160W, strain elf1, active compounds read low 1.01 | S. cerevisiae deletion strains, locus YKL190W, strain CNB1, active compounds read low 1.01 | S. cerevisiae deletion strains, locus YKR001C, strain vps1, active compounds read low 0.99 | S. cerevisiae deletion strains, locus YKR026C, strain gcn3, active compounds read low 0.985 | S. cerevisiae deletion strains, locus YKR091W, strain srl3, active compounds read low 0.986 | S. cerevisiae deletion strains, locus YLL001W, strain dnm1, active compounds read low 0.994 | S. cerevisiae deletion strains, locus YLL026W, active compounds read low 0.998 | S. cerevisiae deletion strains, locus YLL041C, strain sdh2, active compounds read low 0.98 | S. cerevisiae deletion strains, locus YLR027C, strain aat2, active compounds read low 0.996 | S. cerevisiae deletion strains, locus YLR039C, strain RIC1, active compounds read low 1.01 | S. cerevisiae deletion strains, locus YLR058C, strain SHM2, active compounds read low 1.01 | S. cerevisiae deletion strains, locus YLR102C, strain apc9, active compounds read low 0.991 | S. cerevisiae deletion strains, locus YLR113W, strain HOG1, active compounds read low 0.984 | S. cerevisiae deletion strains, locus YLR221C, strain rsa3, active compounds read low 0.947 | S. cerevisiae deletion strains, locus YLR258W, strain gsy2, active compounds read low 1 | S. cerevisiae deletion strains, locus YLR262C, strain YPT6 (second series), active compounds read low 0.978 | S. cerevisiae deletion strains, locus YLR262C, strain YPT6, active compounds read low 1.03 | S. cerevisiae deletion strains, locus YLR268W, strain sec22, active compounds read low 0.966 | S. cerevisiae deletion strains, locus YLR320W, strain mms22, active compounds read low 0.96 | S. cerevisiae deletion strains, locus YLR330W, strain CHS5, active compounds read low 1.01 | S. cerevisiae deletion strains, locus YLR342W, strain FKS1 (second series), active compounds read low 1.04 | S. cerevisiae deletion strains, locus YLR342W, strain FKS1, active compounds read low 0.974 | S. cerevisiae deletion strains, locus YLR357W, strain rsc2, active compounds read low 0.986 | S. cerevisiae deletion strains, locus YLR370C, strain arc18, active compounds read low 0.983 | S. cerevisiae deletion strains, locus YLR371W, strain rom2, active compounds read low 0.985 | S. cerevisiae deletion strains, locus YLR384C, strain iki3, active compounds read low 0.981 | S. cerevisiae deletion strains, locus YLR418C, strain cdc73, active compounds read low 0.975 | S. cerevisiae deletion strains, locus YML016C, strain PPZ1, active compounds read low 1.02 | S. cerevisiae deletion strains, locus YML032C, strain rad52, active compounds read low 0.991 | S. cerevisiae deletion strains, locus YML120C, strain ndi1, active compounds read low 1.01 | S. cerevisiae deletion strains, locus YML124C, strain tub3, active compounds read low 0.991 | S. cerevisiae deletion strains, locus YMR058W, strain fet3, active compounds read low 0.972 | S. cerevisiae deletion strains, locus YMR078C, strain ctf18, active compounds read low 0.98 | S. cerevisiae deletion strains, locus YMR125W, strain sto1, active compounds read low 1.01 | S. cerevisiae deletion strains, locus YMR129W, active compounds read low 0.994 | S. cerevisiae deletion strains, locus YMR205C, strain PFK2, active compounds read low 1.01 | S. cerevisiae deletion strains, locus YMR223W, strain ubp8, active compounds read low 1.01 | S. cerevisiae deletion strains, locus YMR231W, strain pep5, active compounds read low 0.983 | S. cerevisiae deletion strains, locus YMR263W, strain SAP30, active compounds read low 1.02 | S. cerevisiae deletion strains, locus YMR307W, strain GAS1, active compounds read low 1.01 | S. cerevisiae deletion strains, locus YNL067W, strain RPL9B, active compounds read low 1.01 | S. cerevisiae deletion strains, locus YNL071W, strain lat1, active compounds read low 0.988 | S. cerevisiae deletion strains, locus YNL128W, strain TEP1, active compounds read low 1.01 | S. cerevisiae deletion strains, locus YNL153C, strain GIM3, active compounds read low 0.998 | S. cerevisiae deletion strains, locus YNL183C, strain NPR1, active compounds read low 0.991 | S. cerevisiae deletion strains, locus YNL209W, strain ssb2, active compounds read low 0.99 | S. cerevisiae deletion strains, locus YNL233W, strain BNI4, active compounds read low 1.01 | S. cerevisiae deletion strains, locus YNL248C, strain rpa49, active compounds read low 0.969 | S. cerevisiae deletion strains, locus YNL250W, strain rad50, active compounds read low 0.992 | S. cerevisiae deletion strains, locus YNL271C, strain bni1, active compounds read low 0.975 | S. cerevisiae deletion strains, locus YNL298W, strain CLA4, active compounds read low 0.991 | S. cerevisiae deletion strains, locus YNL307C, strain MCK1, active compounds read low 1 | S. cerevisiae deletion strains, locus YNL322C, strain KRE1 (second series), active compounds read low 0.984 | S. cerevisiae deletion strains, locus YNL322C, strain KRE1, active compounds read low 1.01 | S. cerevisiae deletion strains, locus YNR049C, strain mso1, active compounds read low 0.984 | S. cerevisiae deletion strains, locus YNR052C, strain pop2, active compounds read low 0.987 | S. cerevisiae deletion strains, locus YOL006C, strain TOP1, active compounds read low 0.999 | S. cerevisiae deletion strains, locus YOL012C, strain htz1 0.813 | S. cerevisiae deletion strains, locus YOL147C, strain pex11, active compounds read low 0.996 | S. cerevisiae deletion strains, locus YOR001W, strain rrp6, active compounds read low 0.923 | S. cerevisiae deletion strains, locus YOR061W, strain CKA2, active compounds read low 1.02 | S. cerevisiae deletion strains, locus YOR069W, strain VPS5, active compounds read low 1.01 | S. cerevisiae deletion strains, locus YOR070C, strain gyp1, active compounds read low 0.987 | S. cerevisiae deletion strains, locus YOR080W, strain dia2, active compounds read low 0.987 | S. cerevisiae deletion strains, locus YOR083W, strain WHI5, active compounds read low 1.02 | S. cerevisiae deletion strains, locus YOR106W, strain vam3, active compounds read low 1.02 | S. cerevisiae deletion strains, locus YOR136W, strain idh2, active compounds read low 0.994 | S. cerevisiae deletion strains, locus YOR144C, strain elg1, active compounds read low 0.994 | S. cerevisiae deletion strains, locus YOR184W, strain ser1, active compounds read low 0.949 | S. cerevisiae deletion strains, locus YOR231W, strain MKK1, active compounds read low 0.983 | S. cerevisiae deletion strains, locus YOR265W, strain rbl2, active compounds read low 0.989 | S. cerevisiae deletion strains, locus YOR270C, strain vph1, active compounds read low 0.953 | S. cerevisiae deletion strains, locus YOR290C, strain snf2, active compounds read low 1 | S. cerevisiae deletion strains, locus YOR316C, strain cot1, active compounds read low 0.992 | S. cerevisiae deletion strains, locus YPL051W, strain arl3, active compounds read low 0.996 | S. cerevisiae deletion strains, locus YPL055C, strain LGE1, active compounds read low 1.04 | S. cerevisiae deletion strains, locus YPL078C, strain atp4, active compounds read low 1.01 | S. cerevisiae deletion strains, locus YPL106C, strain sse1, active compounds read low 0.977 | S. cerevisiae deletion strains, locus YPL240C, strain hsp82, active compounds read low 0.99 | S. cerevisiae deletion strains, locus YPL241C, strain CIN2, active compounds read low 1 | S. cerevisiae deletion strains, locus YPL256C, strain CLN2, active compounds read low 1.05 | S. cerevisiae deletion strains, locus YPR119W, strain clb2, active compounds read low 0.991 | S. cerevisiae deletion strains, locus YPR141C, strain kar3, active compounds read low 0.991 | S. cerevisiae deletion strains, locus YPR163C, strain tif3, active compounds read low 0.987 | S. cerevisiae deletion strains, locus YPR167C, strain met16, active compounds read low 0.995 | S. cerevisiae deletion strains, strain wtn01, active compounds read low 0.987 | S. cerevisiae strains, strain wild type, active compounds read low 1.02
